Each structure is given as a SMILES string. The campaign covered roughly 13,000 compounds. About 3,200 (25%) showed an effect of 50% or more. Some of the results follow.

These results are taken from publication PMC4552634, “A New Set of Chemical Starting Points with Plasmodium falciparum Transmission-Blocking Potential for Antimalarial Drug Discovery” (PLoS ONE, 2015).

The assay has as its system P. falciparum stage V gametocytes. The arrangement: BacTiter-Glo ATP luminescence viability of purified stage V gametocytes in 384-well plates, per cent inhibition versus DMSO. The conditions noted are these: 48 h, 5 µM; inhibitor.
The term % Inhibition denotes the change of the read-out against control, counted positive when it falls. Consider `CC(=O)c1ccc(S(=O)(=O)N2CCC(C(=O)Nc3ccccc3N3CCCC3)CC2)cc1` [TCMDC-125467], for which the “% Inhibition” value was -11.47%.

With `CC(C)(C)N1CCC(N(Cc2ccc(-c3ccc(C(F)(F)F)cc3)cc2)C(=O)Cn2c(CCc3cccc(F)c3F)cc(=O)c3ccccc32)CC1` [TCMDC-136007], the “% Inhibition” value was found to be 109.9%. For `CN(C)Cc1cccc(CNC(=O)c2sccc2OCc2ccc(Cl)cc2)c1` [TCMDC-133072], the “% Inhibition” value is recorded as 41.43%.

As to `Cc1ccc(CN2CCN(c3cc4c(cc3Cl)CCN4C(=O)Cc3ccc(NC(=O)c4ccc(C(F)(F)F)cc4)cc3)CC2)cc1` [TCMDC-139509], the “% Inhibition” value is listed as 28.44%. The result for `CC(C)c1ccc2oc(-c3ccc(NC(=O)c4ccc([N+](=O)[O-])o4)cc3)nc2c1` [TCMDC-124010] reads 79.92%; that for `CN1CCN(c2ccc(Nc3ncc([N+](=O)[O-])c(Nc4ccccc4O)n3)cc2)CC1` [TCMDC-141372], 99.51%. Under `COc1nc2c(CCN3CC[C@H](NCc4cc(C#N)c5c(c4)OCCO5)[C@H](O)C3)ccnc2cc1F` [TCMDC-135968] stands 5.29%; under `Clc1cccc(CNC2CCN(CC3CCCCC3)CC2)c1` [TCMDC-141659], 7.676%; under `Cn1nc(-c2ccc(NC(=O)Nc3cc(C(F)(F)F)ccc3F)c(F)c2)c2cnc(NCCCN3CCOCC3)nc21` [TCMDC-141607], 30.03%. With `CCc1cn2c3c(cc(C(=O)N[C@@H](Cc4cccc(F)c4)[C@H](O)CNC4CCOCC4)cc13)N(C)S(=O)(=O)CC2` [TCMDC-135661], the “% Inhibition” value is reported as 11.24%. Turning to `COc1ccc(-c2cc(-c3ccc(S(C)(=O)=O)cc3)cnc2N)cn1` [TCMDC-133351], the “% Inhibition” value is 104.2%.

For the molecule `FC(F)(F)Oc1ccc(Nc2cc(-c3ccncc3)nc(-c3cccnc3)n2)cc1` [TCMDC-125416], the “% Inhibition” value is reported as 22.38%. In the case of `CN1CCN(CCCN(Cc2cccc(-c3ccc(CNC4CCCC4)cc3)c2)C(=O)/C=C/c2ccccc2)CC1` [TCMDC-140544], the “% Inhibition” value came out at 99.25%. The result for `CN1CCN(Cc2ccc(-c3ccc4c(Nc5ccc(F)cc5Cl)ccnc4c3)o2)CC1` [TCMDC-138452] reads 13.09%; that for `CC1CCC(C[C@@H](C(=O)N[C@@H](CCC(=O)N2CCCCC2)C(=O)Nc2nccs2)[C@H](C(C)C)N(O)C=O)CC1` (some centres unmarked) [TCMDC-138168], -16.64%; that for `CC(C)(CNCc1ccc(Cl)cc1)c1nc(-c2ccc(Cl)c(O)c2)c(-c2ccncc2)[nH]1` [TCMDC-140548], -50.17%. Under `CCCC(C)NC(=O)[C@H](Cc1ccccc1)NC(=O)c1ccc(O)c(-c2ccc(OC)cc2)c1` (some centres unmarked) [TCMDC-140800] stands 19.41%. On to `CC12CCC(CN(CC(O)Cn3c4ccccc4c4cc(I)ccc43)C1)C2(C)C` (stereo not drawn) [TCMDC-124075], for which the “% Inhibition” value was -73.11%. Take `Cn1cncc1C(=O)Nc1cccc(-c2cccc(-c3nc4ccccc4[nH]3)c2)c1` [TCMDC-137054]: the “% Inhibition” value is recorded as 26.78%. The result for `CCCCCCCc1c(C)[nH]c2c(OC)cccc2c1=O` [TCMDC-138016] reads 17.32%; that for `CC(=O)Nc1cccc(-c2cn(-c3ccc(OCc4cccc(F)c4)c(Cl)c3)c3ncncc23)c1` [TCMDC-135093], -24.36%; that for `CCOC(=O)c1c(C)noc1Nc1ccc(OC)cc1` [TCMDC-131521], -6.953%.

Regarding `Cc1cccc(NC(=O)NCc2ccccc2)n1` [TCMDC-123843], the “% Inhibition” value stood at 1.75%. `O=C(Nc1ccc(-c2cccc(-c3nc4ccc(C(F)(F)F)cc4[nH]3)c2)cc1)c1ccc(=O)[nH]n1` [TCMDC-137032]: the “% Inhibition” value was 18.19%. Under `CCc1cc(-c2onc(C(F)(F)F)c2-c2ccccc2)c(O)cc1OC` [TCMDC-124464] stands 25.65%; under `CC(C)(C)c1ccc(NC(=O)c2ccc(CN3CCCN(Cc4cccc(C#N)c4)CC3)cc2)cc1` [TCMDC-136430], 8.252%. Regarding `CON(C)C(=O)[C@@H](CCCCNC(=O)OCc1ccccc1)NC(=O)OC(C)(C)C` [TCMDC-132004], the “% Inhibition” value was -2.99%. The result for `O=C(NC1CCC(N2CCC(c3ccccc3C(F)(F)F)CC2)CC1)c1cc2ccccc2[nH]1` (centres unmarked) [TCMDC-132895] reads -39.86%; that for `CN(C)CCCOc1ccc(CN2CC[C@H](NC(=O)c3ccc(Cl)c(Cl)c3)C2)cc1Br` [TCMDC-140283], 16.89%; that for `CC(=O)Nc1ccc(OCCN(Cc2ccccc2C(F)(F)F)c2ccc(C#N)c(C(F)(F)F)c2)c(Cl)c1` [TCMDC-132790], 76.06%. Turning to `COc1ccc(NC(=O)c2ccc(NC(=O)c3ccc(Cl)cc3)cc2)cc1N1CCN(C)CC1` [TCMDC-138188], the “% Inhibition” value is reported as 5.64%. On to `O=C(NCCN1CCOCC1)c1ccc(O)c(-c2cccc(C(F)(F)F)c2)c1` [TCMDC-140162], for which the “% Inhibition” value is recorded as 21.52%. On to `COc1ccc(C(=O)NCC(C)(C)c2nc(-c3ccc(Cl)c(O)c3)c(-c3ccncc3)[nH]2)cc1OCCN(C(C)C)C(C)C` [TCMDC-140736], for which the “% Inhibition” value is 2.982%.

Take `Oc1cccc(Nc2nc(NCc3ccccc3)c3ccccc3n2)c1` [TCMDC-125640]: the “% Inhibition” value was 36.33%. `Cc1ccc(NC(=O)N2CCC(n3c(-c4ccccc4)nc4cccnc43)CC2)cc1F` [TCMDC-124742]: the “% Inhibition” value is listed as 24.56%. The result for `O=C(NCCCN1CCCC1=O)NCc1ccccc1` [TCMDC-123844] reads 3.062%.

As to `Cc1ccc2c(Cl)c(C(=O)N3CCCc4ccccc43)sc2c1` [TCMDC-125658], the “% Inhibition” value is listed as 1.703%. The result for `CCCNCc1ccc(-c2ccc(CN(CC3CCCO3)C(=O)COc3ccccc3Cl)cc2)nc1` (stereo not drawn) [TCMDC-141542] reads 45.23%. The result for `CC1(C)N=C(N)N=C(N)N1OCOc1ccc(Cl)cc1` [TCMDC-131734] reads 26.86%; that for `O=C(NCc1ccc(C(=O)NCc2cccc3ccccc23)cc1)c1ccc(O)c(-c2ccc(Cl)c(Cl)c2)c1` [TCMDC-140878], 23.84%; that for `Cn1c(NC2CCN(CC3CCN(C(=O)/C=C/c4ccc(Cl)c(Cl)c4)CC3)CC2)nc2ccccc21` [TCMDC-140340], 94.55%.

As to `CSc1ccc(C=CC(=O)NC(=O)c2ccccc2O)cc1` [TCMDC-123758], the “% Inhibition” value is reported as 32.47%. For the molecule `C=CCOc1ccccc1CNCC(O)c1cc(Br)cs1` (stereo not drawn) [TCMDC-140498], the “% Inhibition” value is listed as -6.926%. Take `O=C(Nc1ccc(Oc2ccccc2)cc1)N(Cc1ccc(-c2ccc(CN3CCNCC3)cc2)cc1)C1CCN(Cc2ccccc2)CC1` [TCMDC-139653]: the “% Inhibition” value came out at 106.3%. For the molecule `Cc1cc(NCCC(=O)NCCc2ccccc2)nc(NCCc2ccc(F)cc2)n1` [TCMDC-134782], the “% Inhibition” value is reported as 63.79%. The result for `CCOc1ccc(-c2nonc2NC(=O)c2ccccc2)cc1OCC` [TCMDC-125199] reads 91.48%; that for `Cc1ccc(Nc2nc(N/N=C/c3cc4c(cc3Br)OCO4)nc(Nc3ccc([N+](=O)[O-])cc3)n2)cc1C` [TCMDC-124185], 19.94%. The result for `CCCC(C)NC(=O)[C@H](CC1CCCCC1)NC(=O)c1ccc(O)c(-c2ccc(OC)cc2)c1` (stereo partly drawn) [TCMDC-140801] reads 27.46%; that for `CCn1ncc(Cl)c1CN(C)S(=O)(=O)c1ccc(Br)cc1` [TCMDC-124902], 30.97%.

With `FC(F)(F)c1ccc2[nH]c(-c3cccc(-c4ccc(CNCCN5CCNCC5)cc4)c3)nc2c1` [TCMDC-132872], the “% Inhibition” value is on record as 109.9%. For `Cc1ccc(NC(=O)Cc2noc(CC3CCCN3C(=O)N[C@@H](C)c3ccccc3)n2)cc1` (some centres unmarked) [TCMDC-134994], the “% Inhibition” value is listed as 0.878%. The result for `Clc1cccc(C=NNc2nc(Nc3ccccc3)nc(Nc3ccccc3)n2)c1` [TCMDC-125798] reads 24.55%; that for `Fc1ccc(-c2oc(C3CCN(CCc4ccc(-c5nc(=S)o[nH]5)cc4)CC3)nc2COCC(F)(F)F)cc1` [TCMDC-138124], 11.59%; that for `NC(=NC1CC1)c1ccc2nc(CCCCCc3nc4ccc(C(N)=NC5CC5)cc4[nH]3)[nH]c2c1` [TCMDC-137236], 9.891%. The result for `CC(C)(C)CCN1CCC(NC(=O)c2ccc(-c3cccc(C(F)(F)F)c3)s2)CC1` [TCMDC-134322] reads -68.21%. As for `CN(C)CCCc1cc2c(cc1Cl)CCN2C(=O)Nc1ccc(-c2ccncc2)c2ccccc12` [TCMDC-139215], the “% Inhibition” value is recorded as -22.47%.

For the molecule `COc1cc(C(=O)NCCCN2CCN(c3cccc(Cl)c3)CC2)ccc1-c1cc2cc(Cl)c(Cl)cc2[nH]1` [TCMDC-139622], the “% Inhibition” value is on record as 6.24%. The result for `CC(Cc1ccc(CNC(=O)c2ccc(CC(C)NCCc3cccc(Cl)c3)cc2)cc1)NCCc1cccc(Cl)c1` (centres unmarked) [TCMDC-139659] reads 108.3%; that for `Cn1nc(-c2cccc(CNC3CCc4ccccc43)c2)c2cnc(NCCCN3CCCC3)nc21` (stereo not drawn) [TCMDC-135034], 78.32%. Under `CCOc1c(CNCCCCCCNCc2ccc3ccccc3c2OCC)ccc2ccccc12` [TCMDC-137942] stands 73.68%; under `Cc1nc(N=C(N)N)nc2ccc(C(C)(C)C)cc12` [TCMDC-137936], -23.7%.

`Cn1cncc1-c1ccc2ncnc(Nc3ccc4c(cnn4Cc4ccccc4)c3)c2c1` [TCMDC-137781]: the “% Inhibition” value is -8.163%.

`CC(=O)NC1=NC(C)(C)N(OCCCOc2ccc(Cl)c(Cl)c2)C(NC(C)=O)=N1` [TCMDC-131742]: the “% Inhibition” value stood at 2.376%. Take `O=C(CSc1n[nH]c(-c2ccccc2Br)n1)c1c[nH]c2ccccc12` [TCMDC-123710]: the “% Inhibition” value is recorded as 82.49%.

With `OCc1ccc(-c2cncc(Nc3ccc(F)c(Cl)c3)c2)cc1` [TCMDC-136671], the “% Inhibition” value was -20.21%.
